# Experimental data: the supplement of paper PMC10981050
# Where “and” joins values, the source holds several entries; their conditions need not be identical. Identical values can stand only once. Counter-ions that a name gives are not always drawn.
# What was measured:
# Assay in all cases: cell viability relative to vehicle control; higher = less cytotoxic
# Conditions in all cases: 10 µM
# K562 = tested on: K562
# In short: (§1)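 CRISPR-edited mutant clones and isogenic wild-type clones from four leukaemia lines were screened against Selleck bioactive, kinase and epigenetic probe libraries, with identity-inconsistent compounds excluded. Each compound was acoustically dispensed at a single 10 µM dose into 384-well plates holding 2000 cells in 50 µL medium per well. After 48 h the supernatant was removed and CellTiter-Glo luminescence was read. Viability was expressed as percent of the on-plate vehicle control and analysed in Genedata Screener.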
# MARIMO = tested on: MARIMO
# In short: as §1
# MOLM14 = tested on: MOLM14
# In short: as §1
# OCI-AML2 = tested on: OCI-AML2
# In short: as §1
Compound,cell viability (K562; SRSF2 genotype: SRSF2 P95H/wt),cell viability (K562; SRSF2 genotype: SRSF2 wt/wt),cell viability (MARIMO; SRSF2 genotype: SRSF2 P95H/wt),cell viability (MARIMO; SRSF2 genotype: SRSF2 wt/wt),cell viability (MOLM14; SRSF2 genotype: SRSF2 P95H/wt),cell viability (MOLM14; SRSF2 genotype: SRSF2 wt/wt),cell viability (OCI-AML2; SRSF2 genotype: P95H/wt),cell viability (OCI-AML2; SRSF2 genotype: wt/wt)
O=C(O)COCCN1CCN(C(c2ccccc2)c2ccc(Cl)cc2)CC1 (stereo not given) [Cetirizine Dihydrochloride],94.7% and 100%,98.7%,95%,93.1%,94.2%,100%,103%,101%
CCOC(=O)[C@@H](N)Cc1ccc(-c2cc(O[C@H](c3ccc(Cl)cc3-n3ccc(C)n3)C(F)(F)F)nc(N)n2)cc1 [LX1606 hippurate],64.2% and 52.4%,57.2%,68.9%,72.7%,14.2%,44.5%,4.73%,12.2%
Cc1cc(C(C)Nc2ccccc2)c2nc(N3CCOCC3)cc(=O)n2c1 (stereo not given),92.6% and 97.6%,93.3%,90.7%,90.4%,70.9%,69%,73.4%,76.6%
C=CCc1cc(OC)c(O)c(C(=O)NCCO)c1 [Alibendol],100% and 103%,103%,98.2%,104%,98.2%,102%,100%,112%
CN(C)CC(c1ccc(O)cc1)C1(O)CCCCC1 (stereo not given) [Desvenlafaxine],96.7% and 97.5%,101%,102%,102%,98.1%,100%,100%,99.3%
NCCCCCC(=O)O,99% and 100%,99.6%,101%,98.5%,103%,105%,113%,99%
COc1cc(-c2ncn(/C=C\C(=O)OC(C)C)n2)cc(C(F)(F)F)c1,5.77% and 12.8%,10.7%,19.1%,20.6%,2.46%,0.92%,4.82%,9.13%
CC(C)c1cc2c(cc1S(=O)(=O)O)[C@@]1(C)CCC[C@@](C)(C(=O)O)[C@@H]1CC2 [Ecabet sodium],95.2% and 96.4%,105%,96.6%,101%,97%,99.7%,105%,91.8%
CC(C(=O)Nc1cccc(/N=C/c2c(O)ccc3ccccc23)c1)c1ccccc1 (stereo not given) [Salermide],82.7% and 84.2%,83.2%,90.8%,93.8%,104%,101%,88.6%,90.3%
O=c1c2ccccc2nc(C=Cc2cccnc2)n1Cc1ccccc1,86.8% and 86.9%,79.8%,74.3%,90.1%,78.5%,82.6%,78.4%,75.9%
C[C@]1(O)C[C@@H](O)[C@@H]2C=CO[C@@H](O[C@@H]3O[C@H](CO)[C@@H](O)[C@H](O)[C@H]3O)[C@@H]21 [Leonuride],105% and 99.7%,106%,101%,94.9%,102%,101%,102%,102%
Cc1cccc(-c2[nH]c(C(C)(C)C)nc2-c2ccc3c(c2)OCO3)n1,63.9% and 60.2%,47.6%,61.4%,63.3%,84.9%,83.8%,52.6%,50%
CCO[C@@H]1OC(=O)C[C@@H]1NC(=O)[C@@H]1CCCN1C(=O)[C@@H](NC(=O)c1ccc(N)c(Cl)c1)C(C)(C)C [Belnacasan (VX-765)],99.5% and 102%,94%,95.2%,104%,97.7%,98.1%,103%,104%
CC(=O)N1C[C@H](O)C[C@H]1C(=O)O [Oxaceprol],101% and 93.4%,99.3%,104%,109%,96.1%,102%,94.3%,106%
CN(C(=O)CNC(=O)/C=C/c1cccc(Cl)c1)C1CCS(=O)(=O)CC1,35.4% and 33%,28.4%,103%,104%,105%,86%,101%,104%
COC(=O)C1=C(C)NC(C)=C(C(=O)OC(C)C)C1c1cccc2nonc12 (stereo not given) [Isradipine (Dynacirc)],95.3% and 96.5%,97.3%,99.4%,103%,101%,100%,93.2%,99.5%
CCn1c2ccccc2c2cc(Nc3ccnc(NCCCN4CCOCC4)n3)ccc21,4.34% and 6.16%,6.8%,19.1%,24.9%,2.38%,0.71%,0.41%,1.05%
CCOC(=O)c1csc(Nc2ccc(Cl)cc2)n1,97.1% and 103%,92.5%,81%,92.8%,111%,111%,75.6%,71.8%
COc1cc(/C=C/C(=O)O[C@H]2CC[C@]34C[C@]35CC[C@]3(C)[C@@H]([C@H](C)CCC=C(C)C)CC[C@@]3(C)[C@@H]5CC[C@H]4C2(C)C)ccc1O [Gamma-Oryzanol],96.7% and 93.9%,97.5%,98.5%,107%,103%,101%,97.7%,107%
CC(C)n1nc(-c2ccc3oc(N)nc3c2)c2c(N)ncnc21,31.8% and 31.3%,29.9%,37.9%,32.7%,13.6%,15.8%,6.33%,12%
